Autofluor 339 = intrinsic fluorescence of library compounds, ex339/em460 – biochemical, MLSMR library, data from DPM-DC assay, artefact control, profiling panel; compound autofluorescence, ex339/em460 nm, NADH buffer; hits give high values; 1 = no-compound wells, NADH background; fluorescence fold increase at 10 µM; 65,000 tested, 5.5% active; AID 709;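 active means at 10 µM, mean starting fluorescence two-fold or more over control wells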;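 further: signal is the first read of a kinetic run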
M1 ag = activates the M1 muscarinic receptor. AID 626. 64,000 tested, 3% active. CHO-M1 cells, Fluo-4 calcium fluorescence, agonist mode; hits give high values. B-score at 10 µM;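 active means fluorescence rise, raw or as B-score row- and column-corrected plate score, outside the 99.7% band of its plate's samples, either direction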
NADH enzymes = blocks coupling enzymes of NAD/NADH assays; coupled PK/LDH NADH assays, four targets; IC50, µM (highest dose often 10 µM), for inactives: at the highest dose inhibition; 65,000 tested, 0.02% active; AID 774;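 active means single-dose screening hits from any of four coupled enzyme assays that gave an IC50 when retested across doses; inconclusive means no clear call, values can overlap the other calls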;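 further: the DPM-DC format reads NADH fluorescence rather than 340 nm absorbance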
M1 antagonist = antagonists of rat M1 muscarinic receptor; 64,000 tested, 3.4% active; CHO-M1 cells, Fluo-4 calcium, ACh EC80 antagonist mode; hits give low values; B-score at 10 µM; AID 628; P08482;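 active means calcium fluorescence response, raw or row-and-column corrected B-score, differing from the plate sample mean either way at a set confidence level, mostly lower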
Target sequence (P08482 whole entry, looked up): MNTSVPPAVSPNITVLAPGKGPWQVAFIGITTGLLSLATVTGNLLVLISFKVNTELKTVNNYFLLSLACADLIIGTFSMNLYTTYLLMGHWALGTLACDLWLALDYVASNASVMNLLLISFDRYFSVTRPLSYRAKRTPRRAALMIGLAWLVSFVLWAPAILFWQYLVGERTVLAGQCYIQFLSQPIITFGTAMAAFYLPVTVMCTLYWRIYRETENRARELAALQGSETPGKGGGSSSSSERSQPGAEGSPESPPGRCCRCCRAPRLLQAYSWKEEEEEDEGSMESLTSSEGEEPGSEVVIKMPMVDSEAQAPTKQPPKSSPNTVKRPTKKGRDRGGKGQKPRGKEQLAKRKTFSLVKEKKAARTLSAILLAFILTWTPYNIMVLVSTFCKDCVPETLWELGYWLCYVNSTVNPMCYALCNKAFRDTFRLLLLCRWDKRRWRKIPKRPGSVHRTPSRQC
mHtt clearance = mutant huntingtin protein clearance. HeLa Exon1htt(103Q)mCFP, aggregate imaging; zero = plate's median compound well. 47,000 tested, 0.42% active. inhibition, % at 1.5 µM;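 active means inhibition of aggregate fluorescence above about 70%, also judged a hit by eye on the cell image, limit read from the data, passing the limit was not always enough; inconclusive means no rule stated for this call; inactive means not judged a hit on image review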;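 further: cells exposed to compound for three days before fixation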
A340 absorber = compounds absorbing at 340 nm; compound absorbance at 340 nm, fold over control; fold change at 10 µM; 65,000 tested, under 10 active;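 active means at 10 µM dose, initial 340 nm absorbance at least 2 fold that of control wells; inactive means change under 2 fold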;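 further: initial absorbance extrapolated from kinetic A340 decline of NADH oxidation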
M1 antag confirm = confirmation of rat M1 muscarinic receptor antagonists; shares compounds with M1 antagonist; CHO-M1 cells, Fluo-4 calcium, ACh EC80 antagonism; hits give low values; calcium response (max-min fluorescence) at 10 µM; 1,700 tested, 43% active;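 active means calcium response below the same-plate mean of wells given acetylcholine alone at its 80%-effect dose, minus 3 SD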;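 further: raw fluorescence intensity difference in arbitrary instrument units and not normalized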
mGluR4 antag = selectivity test for M1 antagonists: human mGluR4 receptor. shares compounds with M1 antagonist. fluorescence response (max-min) at 10 µM. CHO-mGluR4 calcium flux, Fluo-4 fluorescence, glutamate EC80; hits give low values. AID 678. 1,700 tested, 0.9% active;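 active means fluorescence response below the plate's average for near-maximal glutamate wells, less 3 SD of those wells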;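 further: raw unnormalized fluorescence span taken in the window right after glutamate addition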
Starred values were filed as active, the others as inactive; ? = inconclusive; . = no result shown. Shown are actives, neighbours in structure and some others; about 9.3% of the full set was active somewhere.

SMILES	Autofluor 339	M1 ag	NADH enzymes	M1 antagonist	mHtt clearance	A340 absorber	M1 antag confirm	mGluR4 antag
CCOC(=O)c1c(NC(=O)c2ccco2)n(C2CCCCC2)c2nc3ccccc3nc12	.	.	.	.	-20	.	.	.
CCCCn1c(=O)n(CC(O)c2ccccc2)c(=O)c2c1ncn2C1CCCC1 (configuration not stated)	0.94	-0.17	8%	-3.8*	13	0.97	450	199
COc1cccc(C(c2nnnn2Cc2ccco2)N2CCN(c3cccc(C)c3C)CC2)c1OC (configuration not stated)	1.1	-0.31	5%	-4.3*	-27	1	639	202
CCOC(=O)CC1=CC(C)(CC(=O)OCC)C(C#N)(C#N)C(N)=C1C#N (configuration not stated)	1.1	-0.44	3%	0.0084	.	1.1	.	.
COc1ccc(C2C3C(=O)N(Cc4ccccc4)C(=O)C3ON2c2ccccc2)c(OC)c1OC (configuration not stated)	1.1	0.26	8%	-2.9*	.	0.99	654	188
COc1ccc(NC(=O)c2ncn[nH]2)cc1	.	.	.	.	23	.	.	.
COc1cccc(C2C(C#N)=C(N)Oc3cc(C)oc(=O)c32)c1OC (configuration not stated)	1.1	0.65	1%	-0.43	.	1.1	.	.
CCOC(=O)c1snc(C(=O)NC2CCCCC2)c1N	2*	0.24	3%	-2.7*	.	1	641	206
COc1ccc(NC(=O)CSc2nnc(CNC(=O)c3ccco3)n2-c2ccccc2OC)cc1	1	-0.17	8%	0.87	.	1	.	.
Cc1ccc(-c2nnn(CC(=O)Nc3ccccc3-c3ccccc3)n2)c(-n2cnnn2)c1	1.1	0.72	3%	0.36	-16	0.97	.	.
CC(C)Sc1nc(SCC(=O)NCc2ccco2)c2c3c(sc2n1)COC(C)(C)C3	1.2	0	5%	-1.9*	.	1.1	681	214
CC(C)CNC(=O)c1c(N)n(/N=C/c2ccccn2)c2nc3ccccc3nc12	1.1	-0.11	4%	-0.31	.	1	.	.
CCOC(=O)C1CCCN(C2CC(=O)N(c3ccc(C)c(C)c3)C2=O)C1 (configuration not stated)	1.1	1.2	1%	0.22	38	1	.	.
CCc1ccc(-c2nc(CN3CCC(C(=O)N4CCN(c5ccccn5)CC4)CC3)c(C)o2)cc1	1.3	0.42	4%	-2.6*	.	1.1	411	213
Cc1ccccc1-n1ncc2c(SCC(=O)NCc3cccs3)ncnc21	1.1	-0.014	6%	-0.38	32	1	.	.
CNC(=O)N(C1=NCC(C)(C)S1)c1ccc(F)c(Cl)c1	1.1	0.15	8%	0.55	-3	1.1	.	.
Cn1c(=O)n(CCN2CCOCC2)c(=O)c2c1nc1n2CCN1c1ccccc1	1.1	2.1	3%	-0.076	-53	1	.	.
CCCCc1c(C)nn(-c2nnc3c4ccccc4n(CC)c3n2)c1C	1.1	-0.33	6%	-2.7*	-18	1.1	591	186
Cc1ccc(S(=O)(=O)/N=C(\CN2CCCCC2)N2CCOCC2)cc1	1	-0.043	5%	-2.6*	-11	1	589	236
COc1ccc(Cc2nnc(SCC(=O)NCC3CCCO3)o2)cc1 (configuration not stated)	1.1	-0.12	8%	-0.33	-12	0.98	.	.
CCN(CCCc1ccccc1)CCCc1ccccc1	1	-1.2	1%	-13*	.	0.98	18*	256
CCCCn1c(C(C)NC(=O)c2cccs2)nc2ccccc21 (configuration not stated)	1.1	0.29	2%	-2.6*	.	1.1	610	161
COC(=O)c1ccc2[nH]c(C)cc(=O)c2c1	2.3*	-0.037	7%	-6.5*	-10	1.1	210*	186
Cc1c(NC(=O)C(C)NCC2CCCO2)c(=O)n(-c2ccccc2)n1C (configuration not stated)	.	.	.	.	-45	.	.	.
Cc1cc(C)n(-c2nc(SCC(=O)NCC3CCCO3)c3c4c(sc3n2)CCCC4)n1 (configuration not stated)	1.2	-0.54	5%	-0.2	.	1.1	.	.
SMILES	Autofluor 339	M1 ag	NADH enzymes	M1 antagonist	mHtt clearance	A340 absorber	M1 antag confirm	mGluR4 antag
O=c1c(CN2CCN(Cc3ccccc3)CC2)coc2ccc(Cl)cc12	1	-0.83	2%	-4.2*	.	0.99	365*	194
CCc1ccccc1N1CCN(S(=O)(=O)c2ccc(F)c(C)c2)CC1	1.1	3	4%	-0.79	30	1.1	.	.
CCN(CC(=O)NCCc1ccc(S(N)(=O)=O)cc1)Cc1nc2ccccc2c(=O)[nH]1	1.1	0.03	6%	-2*	.	0.99	636	238
CCCS(=O)(=O)N1CCCC(C(=O)N2CCC(Cc3ccccc3)CC2)C1 (configuration not stated)	1	-0.39	1%	-5.2*	.	0.99	577	260
Cc1nc(SCC(=O)Nc2ccc3c(c2)OCCO3)c2oc3ccccc3c2n1	.	-1.8	.	1.1	-51	.	.	.
Nc1nc(CN2CCN(c3ccccn3)CC2)nc(Nc2ccc(Cl)cc2)n1	1.2	-1.3	7%	1.2	-64	1	.	.
Cn1c(-c2ccc(F)cc2)cnc1SCC(=O)N1CCCCC1	1	0.0046	5%	-2.2*	-5	1	430	222
Cc1ccc2c(CN3CCN(Cc4ccc5c(c4)OCO5)CC3)cc(=O)oc2c1C	1.1	0.13	4%	-2.3*	-24	1.1	475*	256
CCn1c(=O)cc(OCC(=O)N2CCCC2)c2ccccc21	1.1	0.86	0%	0.13	20	1	.	.
COc1ccc(N2C(=O)C(Cl)=C(Nc3c(C)n(C)n(-c4ccccc4)c3=O)C2=O)cc1	1	-0.0043	2%	-3.8*	.	1	427*	254
CCCS(=O)(=O)N1CCCC(C(=O)N2CCN(c3ccccn3)CC2)C1 (configuration not stated)	1.2	0.038	5%	-2.6*	13	0.98	525	191
O=C(O)c1cnn(-c2ccccc2)c1-c1ccccc1	.	.	.	.	-5	.	.	.
Cc1nc(NC2=NCN(CC3CCCO3)CN2)nc2ccccc12 (configuration not stated)	1	-0.2	3%	-8.9*	.	1	108*	209
CC(=O)NC1(C(F)(F)F)C(=O)NC(C)=C1C#N (configuration not stated)	1.1	-0.24	0%	0.4	.	1.1	.	.
CC(C)(C)c1ccc(C2(C)NC(=O)N(CC(=O)Nc3ccc4c(c3)OCO4)C2=O)cc1 (configuration not stated)	.	.	.	.	-23	.	.	.
Cc1noc(C)c1CSc1nc2ccccc2[nH]1	1.1	0.68	1%	-1.4*	14	1	435*	268
CCN1CCc2c(C#N)c(N3CCOCC3)nc(NCc3ccccc3)c2C1	1.7	-2	5%	-2.2*	-37	1	572	195
COc1cccc(CN2CCCN(S(=O)(=O)c3ccc(Br)cc3)CC2)c1	1.1	1.6	6%	-10*	.	1	301*	260
CCOc1cc(S(=O)(=O)n2nc(C)cc2C)ccc1F	1.1	-0.98	0%	-5.2*	23	1.1	398	249
